Inconclusive results are not listed. Active and inactive are the calls of the source. How the source made its calls, unless noted: active means hit-call score of the fitted dose curve at least 0.9, where 1 is the maximum; inactive means score below 0.9.

The target of assay [1] is Glucocorticoid receptor (Homo sapiens) (UniProt P04150). The experiment in a line: ATG_GR_TRANS: Attagene TRANS-FACTORIAL HepG2 Assay for human Glucocorticoid Receptor (GR) (AID 2282978; active means hit-call score of the fitted dose curve at least 0.9, where 1 is the maximum;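 further: activators score as hits since higher reporter transcript over DMSO is fitted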). Conditions: HepG2 Attagene TRANS GR reporter, mRNA transcription. The gist of the method: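 Transiently transfected HepG2 cells express chimeric NR-GAL4 proteins acting on GAL4-UAS reporter units. Compounds are applied for 24 h. mRNA induction over DMSO is measured by capillary electrophoresis.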
Sequence of Glucocorticoid receptor (Homo sapiens) (P04150 whole entry, looked up, the tested form may be a part): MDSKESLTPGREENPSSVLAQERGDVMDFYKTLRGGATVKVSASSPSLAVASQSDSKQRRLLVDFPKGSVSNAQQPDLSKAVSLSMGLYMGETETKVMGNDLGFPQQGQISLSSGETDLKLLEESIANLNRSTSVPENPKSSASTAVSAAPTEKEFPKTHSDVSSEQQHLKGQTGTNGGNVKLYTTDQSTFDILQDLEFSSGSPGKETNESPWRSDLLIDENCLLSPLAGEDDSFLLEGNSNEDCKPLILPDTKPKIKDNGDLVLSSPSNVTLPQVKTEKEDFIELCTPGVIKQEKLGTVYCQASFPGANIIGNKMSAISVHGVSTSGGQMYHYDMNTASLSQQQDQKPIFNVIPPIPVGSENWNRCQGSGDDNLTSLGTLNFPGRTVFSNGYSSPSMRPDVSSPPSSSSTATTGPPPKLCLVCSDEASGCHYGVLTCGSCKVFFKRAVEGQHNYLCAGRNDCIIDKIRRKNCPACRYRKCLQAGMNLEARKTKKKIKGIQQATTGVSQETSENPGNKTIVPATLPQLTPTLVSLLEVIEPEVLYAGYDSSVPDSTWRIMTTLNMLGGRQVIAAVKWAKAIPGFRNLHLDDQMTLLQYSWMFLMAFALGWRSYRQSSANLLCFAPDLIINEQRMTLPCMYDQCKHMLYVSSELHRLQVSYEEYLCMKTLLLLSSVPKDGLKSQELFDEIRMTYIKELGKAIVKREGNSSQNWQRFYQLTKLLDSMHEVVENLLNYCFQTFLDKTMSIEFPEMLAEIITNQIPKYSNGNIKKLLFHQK

Assay [2] deals with Oxysterols receptor LXR-alpha (Homo sapiens) (UniProt Q13133). The experiment in a line: ATG_LXRa_TRANS: Attagene TRANS-FACTORIAL HepG2 Assay for human Liver X Receptor alpha (LXRa) (AID 2282980; active means hit-call score of the fitted dose curve at least 0.9, where 1 is the maximum). As to conditions: HepG2 Attagene TRANS reporter, LXRa transactivation. The gist of the method: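 HepG2 cells transiently transfected with GAL4-UAS reporter units for chimeric NR-Gal4 proteins, exposed to chemicals for 24 h. Reporter mRNA quantified by RT-PCR and capillary electrophoresis; gain of signal fitted relative to DMSO.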
Sequence of Oxysterols receptor LXR-alpha (Homo sapiens) (Q13133 whole entry, looked up, the tested form may be a part): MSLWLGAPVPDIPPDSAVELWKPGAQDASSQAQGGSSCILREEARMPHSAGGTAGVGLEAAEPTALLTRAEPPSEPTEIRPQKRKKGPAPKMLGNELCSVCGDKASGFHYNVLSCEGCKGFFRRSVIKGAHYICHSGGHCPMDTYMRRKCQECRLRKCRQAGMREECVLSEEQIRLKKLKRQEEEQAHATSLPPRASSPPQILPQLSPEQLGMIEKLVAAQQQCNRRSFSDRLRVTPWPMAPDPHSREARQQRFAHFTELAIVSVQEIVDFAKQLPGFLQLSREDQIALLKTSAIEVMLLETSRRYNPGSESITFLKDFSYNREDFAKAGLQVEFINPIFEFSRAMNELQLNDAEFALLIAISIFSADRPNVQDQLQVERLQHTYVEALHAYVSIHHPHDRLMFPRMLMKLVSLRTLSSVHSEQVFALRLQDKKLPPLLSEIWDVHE

Assay [3] concerns the target Oxysterols receptor LXR-beta (Homo sapiens) (UniProt P55055). The experiment in a line: ATG_LXRb_TRANS: Attagene TRANS-FACTORIAL HepG2 Assay for human Liver X Receptor beta (LXRb) (AID 2282981; active means hit-call score of the fitted dose curve at least 0.9, where 1 is the maximum). Conditions: HepG2 Attagene TRANS GAL4-LXRb reporter, mRNA. The gist of the method:
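HepG2 cells transiently transfected with GAL4-UAS reporter units for chimeric NR-Gal4 proteins, dosed for 24 h. Reporter transcripts measured by RT-PCR and capillary electrophoresis; gain-of-signal fitting relative to DMSO.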

The nature of assay [4]: ATG_M_32_TRANS: Attagene TRANS-FACTORIAL HepG2 Assay for M32 Transcription Factor (Internal Marker) (AID 2282984; active means hit-call score of the fitted dose curve at least 0.9, where 1 is the maximum;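 further: transcript level of a background control reporter unit measured by RT-PCR and capillary electrophoresis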). As to conditions: HepG2 Attagene TRANS M32 internal marker reporter. An outline of the steps:
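HepG2 cells transiently transfected with GAL4-UAS reporter units, dosed for 24 hours. Reporter mRNA quantified by RT-PCR, 6-FAM labelling, HpaI digestion and capillary electrophoresis; internal-marker signal fitted upward relative to DMSO.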

Assay [5] concerns the target Transcriptional activator Myb (Homo sapiens) (UniProt P10242). Description: ATG_Myb_CIS: Attagene CIS-FACTORIAL HepG2 Assay for human Myeloblastosis (Myb) Proto-Oncogene Transcription Factor (AID 2282986). As to conditions: HepG2 Attagene CIS-FACTORIAL Myb reporter transcription; actives raise or lower the signal. The gist of the method: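 Using HepG2 liver cells bearing transiently transfected cis-promoter reporter constructs, the assay measures induction or loss of reporter mRNA after 24 hours of dosing. Detection used fluorescently labeled RT-PCR products separated by capillary electrophoresis.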

The target of assay [6] is Nuclear respiratory factor 1 (Homo sapiens) (UniProt Q16656). The experiment in a line: ATG_NRF1_CIS: Attagene CIS-FACTORIAL HepG2 Assay for human Nuclear Respiratory Factor 1 (NRF1) Orphan Gene (AID 2282987). As to conditions: HepG2 NRF1 cis-element reporter, Attagene multiplex; actives raise or lower the signal. An outline of the steps: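 Reporter mRNA induction or loss in HepG2 cells after 24 h dosing; cis-regulated reporter constructs report endogenous transcription-factor activity. Quantified by RT-PCR/capillary electrophoresis fluorescence, DMSO-referenced.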
Sequence of Nuclear respiratory factor 1 (Homo sapiens) (Q16656 whole entry, looked up): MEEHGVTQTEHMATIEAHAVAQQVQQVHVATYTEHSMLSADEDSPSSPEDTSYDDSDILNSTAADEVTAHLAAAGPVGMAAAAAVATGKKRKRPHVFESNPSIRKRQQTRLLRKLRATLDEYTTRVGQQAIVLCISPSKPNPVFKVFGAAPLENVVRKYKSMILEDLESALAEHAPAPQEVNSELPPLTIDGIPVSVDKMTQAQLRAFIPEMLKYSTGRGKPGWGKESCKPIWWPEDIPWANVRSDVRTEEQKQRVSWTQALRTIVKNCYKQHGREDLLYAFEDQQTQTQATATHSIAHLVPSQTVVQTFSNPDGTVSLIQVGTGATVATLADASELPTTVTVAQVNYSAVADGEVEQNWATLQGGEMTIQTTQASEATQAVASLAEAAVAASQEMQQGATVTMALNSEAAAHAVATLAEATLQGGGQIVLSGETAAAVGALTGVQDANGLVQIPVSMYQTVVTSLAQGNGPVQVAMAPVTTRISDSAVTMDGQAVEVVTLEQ

Assay [7] can be described thus: ATG_NFI_CIS: Attagene CIS-FACTORIAL HepG2 Assay for human Nuclear Factor I (NFI) (AID 2282989). Conditions: HepG2 cis-regulatory reporter, NFI response element transcription; actives raise or lower the signal. The gist of the method: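 Cells: human liver HepG2, transiently transfected with promoter-regulated reporter transcription units. Exposure 24 h. Detection: fluorescent RT-PCR products separated by capillary electrophoresis, normalised to DMSO negative control.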

Assay [8] can be described thus: ATG_NF_kB_CIS: Attagene CIS-FACTORIAL HepG2 Assay for human Nuclear Factor Kappa B (NF-kB) (AID 2282991). As to conditions: HepG2 Attagene cis-factorial NF-kB reporter mRNA; actives raise or lower the signal. The gist of the method:
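DMSO served as negative control and baseline for bidirectional curve fitting. Transiently transfected HepG2 cells were dosed for 24 h, then reporter transcripts were measured by RT-PCR with capillary electrophoresis detection.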

Assay [9] is described as follows: ATG_NRF2_ARE_CIS: Attagene CIS-FACTORIAL HepG2 Assay for human Nuclear Factor Erythroid 2 Related Factor 2 (NFR2) response to Antioxidant Response Elements (ARE) (AID 2282992).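 On AC50: reporter mRNA level measured by RT-PCR and capillary electrophoresis fluorescence.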 As to conditions: HepG2 Attagene ARE/NRF2 reporter, transcription factor activity; actives raise or lower the signal. The gist of the method: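 HepG2 cells transiently transfected with multiplexed cis-regulated reporter transcription units measure endogenous transcription factor activity. Reporter mRNA at 24 h is quantified by RT-PCR, fluorescent labelling and capillary electrophoresis, with bidirectional fitting relative to DMSO.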

The nature of assay [10]: ATG_Oct_MLP_CIS: Attagene CIS-FACTORIAL HepG2 Assay for human Octamer-Binding Transcription Factor (Oct) (AID 2282993). As to conditions: HepG2 Attagene cis-factorial Oct reporter, mRNA; actives raise or lower the signal. The gist of the method:
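HepG2, transient MRTU transfection, cis promoter elements; 24 h dosing; RT-PCR/CE fluorescence read-out of reporter mRNA; fit both directions vs DMSO.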

The target of assay [11] is Cellular tumor antigen p53 (Homo sapiens) (UniProt P04637). The experiment in a line: ATG_p53_CIS: Attagene CIS-FACTORIAL HepG2 Assay for human p53 Transcription Factor (AID 2282994). Conditions: HepG2 p53 cis-element reporter, Attagene mRNA; actives raise or lower the signal. An outline of the steps: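 HepG2 cells transiently transfected with multiplexed cis-regulated reporter transcription units read endogenous TF activity. After 24 h compound exposure, reporter mRNA was quantified by RT-PCR, fluorescent labelling, HpaI digestion and capillary electrophoresis; bidirectional fits versus DMSO baseline.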
Sequence of Cellular tumor antigen p53 (Homo sapiens) (P04637 whole entry, looked up): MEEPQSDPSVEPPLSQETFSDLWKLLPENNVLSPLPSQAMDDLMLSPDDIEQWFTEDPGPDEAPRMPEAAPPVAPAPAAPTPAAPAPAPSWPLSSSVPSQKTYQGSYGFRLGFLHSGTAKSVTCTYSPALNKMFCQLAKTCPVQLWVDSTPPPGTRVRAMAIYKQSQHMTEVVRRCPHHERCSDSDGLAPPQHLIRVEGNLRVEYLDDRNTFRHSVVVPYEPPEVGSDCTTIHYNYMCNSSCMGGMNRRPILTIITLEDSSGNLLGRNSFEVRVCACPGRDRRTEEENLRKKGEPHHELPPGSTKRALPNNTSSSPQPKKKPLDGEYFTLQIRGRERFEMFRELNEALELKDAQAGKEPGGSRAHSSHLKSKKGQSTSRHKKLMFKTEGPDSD

The nature of assay [12]: BSK_3C_TissueFactor: BioMAP Diversity Plus: 3C Assay for Tissue Factor Biomarker Activity (AID 2282997). As to conditions: BioMAP 3C HUVEC, tissue factor biomarker readout; actives raise or lower the signal. An outline of the steps:
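HUVEC were treated 24 h, then surface tissue factor measured by ELISA and fitted bidirectionally against DMSO. Parallel SRB total-protein staining assessed overt cytotoxicity at the same time point.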

Assay [13] in a line: BSK_3C_uPAR: BioMAP Diversity Plus: 3C Assay for Urokinase-type plasminogen activator receptor (uPAR) Biomarker Activity (AID 2282998). Conditions: BioMAP 3C HUVEC, uPAR biomarker ELISA; actives raise or lower the signal. The gist of the method: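 A multiplexed primary-cell system built on human umbilical vein endothelium was used, with chemical present for 24 h before reading. Cell-surface uPAR was detected by ELISA; signal change in either direction counted against DMSO.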
(An ELISA detects its analyte on a solid surface through an enzyme-linked reagent.)

In assay [14] the target is Hepatocyte nuclear factor 4-alpha (Homo sapiens) (UniProt P41235). Description: ATG_HNF4a_TRANS: Attagene TRANS-FACTORIAL HepG2 Assay for human Hepatocyte Nuclear Factor 4 alpha (HNF4a) (AID 2282982; active means hit-call score of the fitted dose curve at least 0.9, where 1 is the maximum). As to conditions: HepG2 HNF4a transactivation reporter, mRNA readout. An outline of the steps:
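HepG2 cells transiently transfected with HNF4a-Gal4 chimera and GAL4-UAS reporter units, dosed for 24 h. Reporter mRNA measured by RT-PCR, fluorescent primer extension and capillary electrophoresis; gain-of-signal fitted relative to DMSO.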

The target in assay [15] is Nuclear receptor subfamily 4 group A member 2 (Homo sapiens) (UniProt P43354). The experiment in a line: ATG_NURR1_TRANS: Attagene TRANS-FACTORIAL HepG2 Assay for human Nuclear Receptor Related Protein 1 (NURR1) (AID 2282985; active means hit-call score of the fitted dose curve at least 0.9, where 1 is the maximum). As to conditions: HepG2 Attagene TRANS reporter, mRNA readout. An outline of the steps: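 HepG2 cells transiently transfected with NURR1-Gal4 chimera and GAL4-UAS reporter units; after 24 hr compound exposure, reporter mRNA quantified by RT-PCR and capillary electrophoresis; gain of signal fitted against DMSO.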

The target in assay [16] is Bile acid receptor (Homo sapiens) (UniProt Q96RI1). Description: ATG_FXR_TRANS: Attagene TRANS-FACTORIAL HepG2 Assay for Farnesoid X Receptor (FXR) (AID 2282979; active means hit-call score of the fitted dose curve at least 0.9, where 1 is the maximum;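 further: hits raise reporter mRNA above DMSO so AC50 marks FXR activation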). Conditions: HepG2 Attagene TRANS FXR-GAL4 reporter transcription. The gist of the method:
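HepG2 cells were transiently transfected with GAL4-UAS reporters driven by chimeric NR-Gal4 proteins and dosed for 24 h. Reporter mRNA was quantified by RT-PCR, fluorescent labelling, HpaI digestion and capillary electrophoresis, with gain of signal scored versus DMSO.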

Assay [17] is described as follows: ATG_M_06_TRANS: Attagene TRANS-FACTORIAL HepG2 Assay for M06 Transcription Factor (Internal Marker) (AID 2282983; active means hit-call score of the fitted dose curve at least 0.9, where 1 is the maximum;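 further: reporter transcript level by RT-PCR then capillary electrophoresis fluorescence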). Conditions: HepG2 Attagene TRANS M06 internal marker reporter. An outline of the steps: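 HepG2 cells transiently transfected with GAL4-UAS multiple reporter units, dosed 24 h. Reporter RNA reverse-transcribed, PCR-amplified, 6-FAM-labeled, HpaI-digested and quantified by capillary electrophoresis; this internal-marker signal fitted upward relative to DMSO.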

The target in assay [18] is Myc proto-oncogene protein (Homo sapiens) (UniProt P01106). The experiment in a line: ATG_Myc_CIS: Attagene CIS-FACTORIAL HepG2 Assay for human Myelocytomatosis (Myc) Proto-Oncogene Transcription Factor (AID 2282990). As to conditions: HepG2, Attagene cis-reporter transcription factor activity; actives raise or lower the signal. An outline of the steps: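 Read-out: fluorescent reporter mRNA fragments resolved by capillary electrophoresis after RT-PCR. Human HepG2 liver cells carried transfected cis-element reporter units and were dosed for 24 h. Gain or loss of signal fitted relative to DMSO baseline.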
Sequence of Myc proto-oncogene protein (Homo sapiens) (P01106 whole entry, looked up, the tested form may be a part): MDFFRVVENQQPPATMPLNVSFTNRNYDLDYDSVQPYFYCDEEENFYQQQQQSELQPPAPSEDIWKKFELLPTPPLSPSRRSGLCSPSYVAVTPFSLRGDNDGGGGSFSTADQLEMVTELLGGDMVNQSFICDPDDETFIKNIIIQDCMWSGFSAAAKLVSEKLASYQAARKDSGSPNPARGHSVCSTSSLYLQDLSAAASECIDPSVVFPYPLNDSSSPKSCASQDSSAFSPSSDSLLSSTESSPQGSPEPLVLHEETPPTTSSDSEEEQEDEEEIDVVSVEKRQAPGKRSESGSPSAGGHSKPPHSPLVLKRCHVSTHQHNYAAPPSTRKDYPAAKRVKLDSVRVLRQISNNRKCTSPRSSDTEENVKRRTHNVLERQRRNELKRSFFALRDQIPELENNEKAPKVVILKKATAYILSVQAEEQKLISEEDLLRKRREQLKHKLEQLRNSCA

Sequence of Oxysterols receptor LXR-beta (Homo sapiens) (P55055 whole entry, looked up, the tested form may be a part): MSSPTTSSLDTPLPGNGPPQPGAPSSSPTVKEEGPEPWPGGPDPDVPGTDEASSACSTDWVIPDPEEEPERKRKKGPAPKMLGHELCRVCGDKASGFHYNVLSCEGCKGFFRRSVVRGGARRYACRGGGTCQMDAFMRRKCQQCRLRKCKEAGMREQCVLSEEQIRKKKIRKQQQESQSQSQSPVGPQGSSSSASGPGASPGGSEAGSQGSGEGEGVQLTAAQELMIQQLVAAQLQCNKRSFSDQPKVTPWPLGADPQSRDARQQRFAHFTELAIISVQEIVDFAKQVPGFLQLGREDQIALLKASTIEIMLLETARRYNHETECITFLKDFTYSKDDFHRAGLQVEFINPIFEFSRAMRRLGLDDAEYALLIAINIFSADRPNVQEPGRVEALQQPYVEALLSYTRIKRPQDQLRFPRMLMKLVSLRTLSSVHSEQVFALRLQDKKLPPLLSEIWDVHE
Sequence of Hepatocyte nuclear factor 4-alpha (Homo sapiens) (P41235 whole entry, looked up, the tested form may be a part): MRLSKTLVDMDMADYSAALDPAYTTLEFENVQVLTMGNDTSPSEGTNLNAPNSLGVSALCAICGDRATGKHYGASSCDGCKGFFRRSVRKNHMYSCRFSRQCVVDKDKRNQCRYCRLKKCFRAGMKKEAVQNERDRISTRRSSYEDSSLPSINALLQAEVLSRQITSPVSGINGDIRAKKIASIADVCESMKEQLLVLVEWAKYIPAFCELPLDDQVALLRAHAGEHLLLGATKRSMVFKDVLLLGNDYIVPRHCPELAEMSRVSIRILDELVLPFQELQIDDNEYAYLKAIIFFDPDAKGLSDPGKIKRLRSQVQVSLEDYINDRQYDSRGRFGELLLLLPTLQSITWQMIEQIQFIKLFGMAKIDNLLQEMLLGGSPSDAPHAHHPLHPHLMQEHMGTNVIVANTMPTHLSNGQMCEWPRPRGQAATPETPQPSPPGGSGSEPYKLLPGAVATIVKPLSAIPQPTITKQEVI
Sequence of Bile acid receptor (Homo sapiens) (Q96RI1 whole entry, looked up, the tested form may be a part): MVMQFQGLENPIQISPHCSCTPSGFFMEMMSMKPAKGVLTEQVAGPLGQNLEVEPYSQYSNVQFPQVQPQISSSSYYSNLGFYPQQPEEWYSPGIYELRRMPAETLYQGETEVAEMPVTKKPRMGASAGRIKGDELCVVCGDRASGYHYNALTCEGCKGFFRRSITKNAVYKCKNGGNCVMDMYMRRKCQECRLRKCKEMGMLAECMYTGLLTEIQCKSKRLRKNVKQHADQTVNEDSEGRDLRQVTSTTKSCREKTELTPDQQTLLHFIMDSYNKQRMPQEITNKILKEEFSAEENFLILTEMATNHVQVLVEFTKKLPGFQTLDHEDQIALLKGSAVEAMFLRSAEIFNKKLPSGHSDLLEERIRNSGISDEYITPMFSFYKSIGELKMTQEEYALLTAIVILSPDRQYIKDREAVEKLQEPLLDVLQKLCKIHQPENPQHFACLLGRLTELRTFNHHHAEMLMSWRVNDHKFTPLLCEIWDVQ
Sequence of Transcriptional activator Myb (Homo sapiens) (P10242 whole entry, looked up): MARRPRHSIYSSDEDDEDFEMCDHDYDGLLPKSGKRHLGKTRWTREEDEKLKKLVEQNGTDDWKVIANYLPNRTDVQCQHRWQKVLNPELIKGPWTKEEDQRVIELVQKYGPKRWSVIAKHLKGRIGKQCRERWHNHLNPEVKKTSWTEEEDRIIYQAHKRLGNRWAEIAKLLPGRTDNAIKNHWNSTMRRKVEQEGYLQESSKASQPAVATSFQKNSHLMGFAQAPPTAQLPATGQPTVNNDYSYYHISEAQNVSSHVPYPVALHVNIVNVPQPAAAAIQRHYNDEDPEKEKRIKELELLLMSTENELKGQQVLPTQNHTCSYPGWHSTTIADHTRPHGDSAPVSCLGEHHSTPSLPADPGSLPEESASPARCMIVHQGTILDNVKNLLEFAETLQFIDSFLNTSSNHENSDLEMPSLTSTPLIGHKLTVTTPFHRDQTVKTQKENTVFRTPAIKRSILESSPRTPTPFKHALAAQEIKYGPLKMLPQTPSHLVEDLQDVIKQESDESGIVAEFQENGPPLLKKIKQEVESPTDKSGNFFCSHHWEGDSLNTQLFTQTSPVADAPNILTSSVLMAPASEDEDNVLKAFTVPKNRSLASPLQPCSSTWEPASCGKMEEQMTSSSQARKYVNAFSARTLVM

For `CS(=O)(=O)c1cc(C(F)(F)F)ccc1C(=O)c1cnoc1C1CC1`, the call in assay [1], in assay [2], in [3], in assay [4], in [5] and in assay [6] was inactive. In addition, the compound was classed as inactive in assay [7], in assay [8], in assay [11], in assay [12] and in assay [13]. In addition, the AC50 in [9] is 19.1 µM (active); in assay [10], 50 µM (active).
`O=c1n(Cl)c(=O)n(Cl)c(=O)n1Cl`: the outcome in assay [1], in assay [2], in assay [3], in assay [14], in assay [15] and in assay [5] was inactive. Further, the compound was called inactive in [6], in [7], in assay [8], in assay [9], in [10] and in assay [11]. The result in [12] and in assay [13] was inactive.
Regarding `CC(C)=CC1C(C(=O)OCc2coc(Cc3ccccc3)c2)C1(C)C` (stereo not given), the compound was classed as inactive in [1], in assay [16], in assay [2], in [3], in assay [14] and in assay [17]. Moreover, the call in [5], in [6], in assay [7], in assay [8] and in [12] was inactive. In addition, the AC50 in assay [15] is 33.9 µM (active); in [9], 13.8 µM (active); in assay [10], 6.38 µM (active); in [13], 12 µM (active).
For `CCN(CC)C(=O)C(C)Oc1cccc2ccccc12` (stereo not given), the compound was called inactive in assay [2], in [3], in assay [14], in [17], in [4] and in assay [15]. Moreover, the compound was called inactive in [5], in assay [6], in assay [7], in assay [18], in assay [11] and in assay [12]. The outcome in [13] was inactive. Also, the AC50 in [9] was 0.485 µM (active); in assay [10], 4.2 µM (active).
For `Nc1cnn(-c2ccccc2)c(=O)c1Cl`, the outcome in assay [2], in assay [3], in assay [4], in assay [5], in assay [6] and in assay [7] was inactive. In addition, the compound was called inactive in [8], in [9], in assay [10], in assay [11], in [12] and in [13].
Turning to `CCOc1nc(C(Cl)(Cl)Cl)ns1`, the compound was classed as inactive in assay [2], in assay [3], in [5], in [6], in assay [7] and in [18]. Moreover, the result in [8], in assay [11], in assay [12] and in assay [13] was inactive. In addition, the AC50 in [9] is 22.9 µM (active); in assay [10], 43.5 µM (active).
With `O=P(O)(O)CCCl`, the call in [16], in assay [2], in assay [3], in [14], in assay [17] and in assay [4] was inactive. The compound was called inactive in assay [15], in assay [5], in [6], in assay [7], in assay [18] and in assay [8]. In addition, the outcome in [9], in assay [10], in [11], in [12] and in [13] was inactive.
As to `Nc1c(Cl)c(Cl)nc(C(=O)O)c1Cl`, the outcome in assay [1], in assay [3], in assay [14], in assay [4], in [15] and in [5] was inactive. The compound was called inactive in [6], in [7], in assay [8], in [10], in [11] and in [12]. Moreover, the outcome in assay [13] was inactive. Also, the AC50 in assay [9] was 50 µM (active).
Take `CCC(C)n1c(=O)[nH]c(C)c(Br)c1=O` (stereo not given): the outcome in assay [16], in [3], in assay [14], in [15], in assay [5] and in [6] was inactive. Moreover, the compound was called inactive in assay [7], in assay [8], in assay [9], in assay [10], in assay [11] and in assay [12]. Moreover, in [13], the outcome was inactive.

As a reminder, the AC50 is the concentration giving half of the maximal activity seen.

The values above are taken from PubChem BioAssay (EPA / NIEHS).
